Structures can show the parent of a compound that is named as a salt. Values without a mark were called inactive.

One assay concerns Plasmodium falciparum NF54/iGP1_RE9H ulg8 stage V gametocytes. Put plainly: gametocyte viability (luciferase signal relative to DMSO control) (% of DMSO control); higher = less gametocytocidal activity, active = 50 or less. Conditions: concentration: 1 µM; exposure time: 72 h. The procedure: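 Synchronous P. falciparum NF54/iGP1_RE9H ulg8 mature stage V gametocytes (day 12) were exposed to Cayman Epigenetics Screening Library compounds at 10 µM or 1 µM for 72 h at 37 °C. Viability was read as RE9H luciferase bioluminescence, normalised to DMSO plate controls (100%); 50 µM methylene blue was the positive control.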
With `N[C@H]1CC[C@H](N[C@@H]2C[C@H]2c2ccccc2)CC1`, the gametocyte viability is 74.5.

With `Nc1c(S(=O)(=O)c2ccccc2)c2nc3ccccc3nc2n1-c1ccc(F)cc1`, the gametocyte viability is 66.8.

In the case of `COc1cc2c(NC3CCN(C4CCCCC4)CC3)nc(N3CCCN(C(C)C)CC3)nc2cc1OCCCN1CCCCC1`, the gametocyte viability was 75.5.

Consider `CNCCN1CCC(OCc2ccccc2)CC1` [MS049 (hydrochloride)], for which the gametocyte viability is 84.2.

Turning to `CC(C)N(CCCNC(=O)Nc1ccc(C(C)(C)C)cc1)C[C@H]1O[C@@H](n2cc(Br)c3c(N)ncnc32)[C@H](O)[C@@H]1O`, the gametocyte viability is 88.

Take `O=C(NC[C@H](O)CN1CCc2ccccc2C1)c1ccnc(NC2CCC2)c1`: the gametocyte viability was 80.7.

`O=C(O)C(Cc1c[nH]c2ccccc12)N1C(=O)c2ccccc2C1=O` (stereo not given): the gametocyte viability is 86.9.

Consider `COc1cc2c(cc1OCCCN1CCCC1)N=C(N)C21CCC1`, for which the gametocyte viability was 89.9.

For the compound `COC(=O)/C=C/C(=O)N(O)CCCCNCc1ccc(COC(=O)Nc2cccc3ccccc23)cc1` [Methylstat (hydrate)], the gametocyte viability was 89.4.

Regarding `CC(C)N(CCCNC(=O)Nc1ccc(C(C)(C)C)cc1)C[C@H]1O[C@@H](n2ccc3c(N)ncnc32)[C@H](O)[C@@H]1O`, the gametocyte viability was 94.6.

On to `CN(C)Cc1c(C(=O)NCCOc2ccc(C(=O)NO)cc2)oc2ccccc12`, for which the gametocyte viability was 65.8.

Consider `O=C1/C(=C/c2ccc(O)c(Br)c2)CCC/C1=C\c1ccc(O)c(Br)c1` [HAT Inhibitor II], for which the gametocyte viability is 89.2.

For `CCOC(=O)NNc1nncc2ccccc12` [Todralazine (hydrochloride)], the gametocyte viability was 89.5.

On to `Oc1cc(O)cc(/C=C/c2ccc(Br)cc2)c1` [4'-bromo-Resveratrol], for which the gametocyte viability was 51.7.

Turning to `O=C(O)CNC(=O)C(=O)O` [N-Oxalylglycine], the gametocyte viability is 87.3.

Regarding `O=c1[nH]c(=S)[nH]c(-c2ccccc2)c1Cc1c(O)ccc2ccccc12` [SIRT1/2 Inhibitor IV], the gametocyte viability was 84.7.

Take `O=C(CCCCCCC(=O)NO)NO` [Suberohydroxamic Acid]: the gametocyte viability was 106.

`CCOC(=O)NCCCC(=O)NCCc1ccccc1`: the gametocyte viability is 89.7.

With `Nc1ncnc2c1ncn2[C@@H]1O[C@H](C[C@@H](N)CC[C@H](N)C(=O)O)[C@@H](O)[C@H]1O` [Sinefungin], the gametocyte viability is 88.5.

In the case of `CC(C)(C)c1ccc(C(=O)NC(=S)Nc2ccc(N)cc2)cc1` [Tenovin-3], the gametocyte viability is 92.2.

The same assay, now with this note: concentration: 10 µM; exposure time: 72 h.
For `N[C@H]1CC[C@H](N[C@@H]2C[C@H]2c2ccccc2)CC1`, the gametocyte viability was 70.7.

With `Nc1c(S(=O)(=O)c2ccccc2)c2nc3ccccc3nc2n1-c1ccc(F)cc1`, the gametocyte viability is 56.6.

For the compound `COc1cc2c(NC3CCN(C4CCCCC4)CC3)nc(N3CCCN(C(C)C)CC3)nc2cc1OCCCN1CCCCC1`, the gametocyte viability is 13.4 (active).

Turning to `CNCCN1CCC(OCc2ccccc2)CC1` [MS049 (hydrochloride)], the gametocyte viability was 79.7.

Take `CC(C)N(CCCNC(=O)Nc1ccc(C(C)(C)C)cc1)C[C@H]1O[C@@H](n2cc(Br)c3c(N)ncnc32)[C@H](O)[C@@H]1O`: the gametocyte viability is 49.3 (active).

For the compound `O=C(NC[C@H](O)CN1CCc2ccccc2C1)c1ccnc(NC2CCC2)c1`, the gametocyte viability is 79.5.

Consider `O=C(O)C(Cc1c[nH]c2ccccc12)N1C(=O)c2ccccc2C1=O` (stereo not given), for which the gametocyte viability was 84.3.

As for `COc1cc2c(cc1OCCCN1CCCC1)N=C(N)C21CCC1`, the gametocyte viability is 93.7.

Regarding `COC(=O)/C=C/C(=O)N(O)CCCCNCc1ccc(COC(=O)Nc2cccc3ccccc23)cc1` [Methylstat (hydrate)], the gametocyte viability is 32 (active).

On to `CC(C)N(CCCNC(=O)Nc1ccc(C(C)(C)C)cc1)C[C@H]1O[C@@H](n2ccc3c(N)ncnc32)[C@H](O)[C@@H]1O`, for which the gametocyte viability is 94.1.

In the case of `CN(C)Cc1c(C(=O)NCCOc2ccc(C(=O)NO)cc2)oc2ccccc12`, the gametocyte viability was 59.

On to `O=C1/C(=C/c2ccc(O)c(Br)c2)CCC/C1=C\c1ccc(O)c(Br)c1` [HAT Inhibitor II], for which the gametocyte viability was 83.2.

Turning to `CCOC(=O)NNc1nncc2ccccc12` [Todralazine (hydrochloride)], the gametocyte viability is 89.1.

Take `Oc1cc(O)cc(/C=C/c2ccc(Br)cc2)c1` [4'-bromo-Resveratrol]: the gametocyte viability is 6.07 (active).

Take `O=C(O)CNC(=O)C(=O)O` [N-Oxalylglycine]: the gametocyte viability is 85.3.

Turning to `O=c1[nH]c(=S)[nH]c(-c2ccccc2)c1Cc1c(O)ccc2ccccc12` [SIRT1/2 Inhibitor IV], the gametocyte viability was 87.5.

As to `O=C(CCCCCCC(=O)NO)NO` [Suberohydroxamic Acid], the gametocyte viability is 87.9.

In the case of `CCOC(=O)NCCCC(=O)NCCc1ccccc1`, the gametocyte viability is 94.3.

For the compound `Nc1ncnc2c1ncn2[C@@H]1O[C@H](C[C@@H](N)CC[C@H](N)C(=O)O)[C@@H](O)[C@H]1O` [Sinefungin], the gametocyte viability is 85.6.

`CC(C)(C)c1ccc(C(=O)NC(=S)Nc2ccc(N)cc2)cc1` [Tenovin-3]: the gametocyte viability is 79.2.

For the origin of these results see the supplement of paper PMC12297408.
